Data taken from PubChem BioAssay AID1159580 (chemical genetic matrix, 2015).
Screen size: about 5,500 compounds; about 2,000 (36%) were called active. Roughly 18% stayed inconclusive and do not appear here. No stated cut-off is given here; in the data, active means normalized growth mostly below about 0.91 (no sharp cut-off); inconclusive means no clear call, values can overlap the other calls; inactive means mostly above about 0.92. Some of the results follow.

Experiment: chemical genetic growth profiling, strain panel (AID 1159580);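 further: tested at 20 µM; growth read once vehicle control cultures reached saturation at 30 °C; 1 = growth at the plate median or of vehicle wells; lower values mean less growth of the strain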
Details: S. cerevisiae deletion strains, growth OD

Measured: normalized growth

O=c1[nH]ccc2c(O)cccc12
inactive: locus YAL013W, strain DEP1, hits give low values 0.996 | locus YAL040C, strain CLN3, hits give low values 0.999 | locus YCL061C, strain MRC1 (second series), hits give low values 0.996 | locus YDR363W, strain ESC2, hits give low values 1.02 | locus YER002W, strain NOP16, hits give low values 0.999 | locus YGR078C, strain PAC10, hits give low values 1 | locus YGR229C, strain SMI1, hits give low values 1.02 | locus YNL175C, strain NOP13, hits give low values 1.01 | locus YNL197C, strain WHI3, hits give low values 1.01 | locus YNL224C, strain SQS1, hits give low values 0.994 | locus YNL322C, strain KRE1, hits give low values 1 | locus YOR083W, strain WHI5 (second series), hits give low values 1.06 | locus YPL241C, strain CIN2, hits give low values 0.99
